Molecules are shown by their SMILES. Whole data set: some 1,600 compounds, median “Hit score” near 0.13, cut for the highest 2% near 0.46. The full list was thinned out, with the highest values kept by preference.

For 68 compounds, Hit score results are on record in ChEMBL document CHEMBL4303122, “Identification of potential treatments for COVID-19 through artificial intelligence-enabled phenomic analysis of human cells infected with SARS-CoV-2” (2020).

The assay concerns SARS-CoV-2. Nature of the assay: Antiviral activity against SARS-CoV-2 (USA-WA1/2020 strain) measured by imaging in HRCE cells at MOI 0.4 after 96 hrs (reported as hit score from 0-1 for on-disease vs off-disease activity: scores >0.6 considered hits). Type of assay: functional, Homo sapiens.
For `OC(CCN1CCCCC1)(c1ccccc1)c1ccccc1` [PRIDINOL], the Hit score was found to be 0.1349.

As for `Nc1nc(=O)c2c([nH]1)NC[C@H](CNc1ccc(C(=O)N[C@@H](CCC(=O)O)C(=O)O)cc1)N2C=O` [LEVOLEUCOVORIN], the Hit score turned out to be 0.1157.

For `CC(=O)O[C@]1(C(C)=O)CC[C@H]2[C@@H]3C=C(C)C4=CC(=O)CC[C@@H]4[C@H]3CC[C@@]21C` [NOMEGESTROL ACETATE], the Hit score was 0.2782.

Regarding `CCCCc1nc(Cl)c(C(=O)O)n1Cc1ccc(-c2ccccc2-c2nn[nH]n2)cc1` [CARBOXYLIC ACID METABOLITE], the Hit score was determined as 0.01747.

With `C[C@]12CC[C@@H]3c4ccc(O)cc4CC[C@H]3[C@@H]1CC[C@@H]2OC(=O)CCC1CCCC1` [ESTRADIOL CYPIONATE], the Hit score came out at 0.1681.

Compound `Cc1nc2ccccc2n1Cc1ccc(Cl)cc1` [CHLORMIDAZOLE] yielded a Hit score of -0.04269.

With `Cc1ccc(NC(=O)c2ccc(CN3CCN(C)CC3)cc2)cc1Nc1nccc(-c2cccnc2)n1` [IMATINIB], the Hit score stood at 0.06765.

For `CC(C)COc1ccc(CNC(=O)N(Cc2ccc(F)cc2)C2CCN(C)CC2)cc1` [PIMAVANSERIN], the Hit score worked out at -0.09171.

Compound `CC(C)(C)CC(C)(C)c1ccc(OCCOCC[N+](C)(C)Cc2ccccc2)cc1` [BENZETHONIUM] gave a Hit score of 0.03086.

In turn, `CC(C)(C)NCC(O)c1cc(Cl)c(N)c(Cl)c1` (stereo not drawn) [CLENBUTEROL] had a Hit score of -0.07437.

Consider `CCCC[C@H](NC(=O)[C@@H]1[C@@H]2[C@H](CN1C(=O)[C@@H](NC(=O)NC1(CS(=O)(=O)C(C)(C)C)CCCCC1)C(C)(C)C)C2(C)C)C(=O)C(=O)NC1CC1`, for which the Hit score is recorded as 0.1004.

For `CN[C@@H](C)[C@H](O)c1ccccc1.Cl` [EPHEDRINE HYDROCHLORIDE], the Hit score is listed as 0.3718.

Consider `CC(C)(O)CNc1nc(Nc2ccnc(C(F)(F)F)c2)nc(-c2cccc(C(F)(F)F)n2)n1` [ENASIDENIB], for which the Hit score is reported as 0.1439.

`O=C(O)[C@@H]1CCCN1` [PROLINE] displayed a Hit score of 0.14.

Turning to `CC(C)NC[C@@H](O)COc1cccc2ccccc12` [DEXPROPRANOLOL], the Hit score worked out at 0.4686.

`Clc1ccc(C(OCCN2CCCCC2)c2ccccc2)cc1` (stereo not drawn) [CLOPERASTINE] displayed a Hit score of 0.5618.

The compound `CC(SC(=O)c1cccs1)C(=O)NCC(=O)O` (stereo not drawn) [STEPRONIN] returned a Hit score of 0.2404.

The compound `O=C(Nc1cc(Cl)cc(Cl)c1O)c1c(O)c(Cl)cc(Cl)c1Cl` [OXYCLOZANIDE] had a Hit score of 0.1882.

On to `CC(C)(C)NC[C@H](O)COc1ccccc1C1CCCC1` [PENBUTOLOL], for which the Hit score is on record as 0.4905.

In the case of `CC1=C(C)C(=O)C(CCCCCCCCCC[P+](c2ccccc2)(c2ccccc2)c2ccccc2)=CC1=O`, the Hit score worked out at 0.06177.

`CCCCCCCCCCCCCCCC(=O)O[C@@H]1[C@@H](O)[C@@H](O)[C@@H]([C@H](NC(=O)[C@@H]2C[C@@H](CCC)CN2C)[C@H](C)Cl)O[C@@H]1SC` [CLINDAMYCIN PALMITATE] showed a Hit score of 0.1881.

On to `COC(=O)N[C@H](C(=O)N1CCC[C@H]1c1nc(-c2ccc3c(c2)O[C@@H](c2ccccc2)n2c-3cc3cc(-c4c[nH]c([C@@H]5CCCN5C(=O)[C@@H](NC(=O)OC)C(C)C)n4)ccc32)c[nH]1)C(C)C` [ELBASVIR], for which the Hit score is on record as -0.03781.

Regarding `O=C(O)c1ccc2c(c1)nc(Nc1cccc(Cl)c1)c1ccncc12` [SILMITASERTIB], the Hit score amounted to 0.7608.

In turn, `CCCCCCCCCCCC(=O)OCC(O)CO` (stereo not drawn) [GLYCEROL MONOLAURATE] returned a Hit score of 0.1728.

In the case of `CC1(C)C(/C=C/C=C/C=C/C=C2\N(CCCCS(=O)(=O)[O-])c3ccc4ccccc4c3C2(C)C)=[N+](CCCCS(=O)(=O)[O-])c2ccc3ccccc3c21.[Na+]` [INDOCYANINE GREEN], the Hit score amounted to 0.2338.

`CC(=O)[C@@]1(O)CC[C@H]2[C@@H]3CCC4=CC(=O)CCC4=C3[C@@H](c3ccc(N(C)C)cc3)C[C@@]21C` [ULIPRISTAL] showed a Hit score of 0.1448.

Regarding `CC(C)OC(=O)CCC/C=C\C[C@@H]1[C@@H](/C=C/C(F)(F)COc2ccccc2)[C@H](O)C[C@@H]1O` [TAFLUPROST], the Hit score was determined as 0.14.

For `CO[C@]12C[C@@H](COC(=O)c3cncc(Br)c3)CN(C)[C@@H]1Cc1cn(C)c3cccc2c13` [NICERGOLINE], the Hit score is given as 0.1321.

In turn, `Cc1ccc(/C=C2/C(=O)C3(C)CCC2C3(C)C)cc1` (stereo not drawn) [ENZACAMENE] came in with a Hit score of 0.1975.

The compound `CC(C)NCC(O)COc1ccc(COCCOC(C)C)cc1` (stereo not drawn) [BISOPROLOL] came in with a Hit score of 0.1972.

Consider `CCOC(=O)CSCCC1NC(C(=O)O)CS1` (stereo not drawn) [LETOSTEINE], for which the Hit score was 0.08225.

Regarding `CO[C@H]1C[C@@H]2CC[C@@H](C)[C@@](O)(O2)C(=O)C(=O)N2CCCC[C@H]2C(=O)O[C@H]([C@H](C)C[C@@H]2CC[C@@H](OCCO)[C@H](OC)C2)CC(=O)[C@H](C)/C=C(\C)[C@@H](O)[C@@H](OC)C(=O)[C@H](C)C[C@H](C)/C=C/C=C/C=C/1C` [EVEROLIMUS], the Hit score was found to be 0.4984.

Compound `CCCN1CC(NS(=O)(=O)N(CC)CC)CC2Cc3c(O)cccc3CC21` (stereo not drawn) [QUINAGOLIDE] yielded a Hit score of 0.09123.

The compound `Cc1nc(NC(=O)N2CCC[C@H]2C(N)=O)sc1-c1ccnc(C(C)(C)C(F)(F)F)c1` [ALPELISIB] displayed a Hit score of 0.6194.

`C[C@H](/C=C/[C@H](C)C(C)(C)O)[C@H]1CC[C@H]2/C(=C/C=C3C[C@@H](O)C[C@H](O)C3)CCC[C@]12C` [PARICALCITOL] yielded a Hit score of 0.5764.

Compound `CCC(C)(Oc1ccc(C2(c3ccc(OC(C)(CC)C(=O)O)cc3)CCCCC2)cc1)C(=O)O` (stereo not drawn) [CLINOFIBRATE] returned a Hit score of 0.1194.

The compound `Oc1c(Cl)cc(Cl)c(Cl)c1Cc1c(O)c(Cl)cc(Cl)c1Cl` [HEXACHLOROPHENE] showed a Hit score of 0.5286.

In the case of `CC1(C)S[C@@H]2[C@H](NC(=O)[C@H](N)c3ccc(O)cc3)C(=O)N2[C@H]1C(=O)[O-].[Na+]` [AMOXICILLIN SODIUM], the Hit score is reported as 0.05468.

The compound `C[C@H](Nc1ncnc2nc[nH]c12)c1cc2cccc(Cl)c2c(=O)n1-c1ccccc1` [DUVELISIB] showed a Hit score of 0.6035.

`CS(=O)(=O)c1ccc(C(=O)Nc2ccc(Cl)c(-c3ccccn3)c2)c(Cl)c1` [VISMODEGIB] gave a Hit score of 0.5244.

Take `N#Cc1c(N2C[C@@H]3NCCO[C@H]3C2)c(F)cc2c(=O)c(C(=O)O)cn(C3CC3)c12` [FINAFLOXACIN]: the Hit score amounted to 0.04952.

The compound `C#C[C@]1(O)CC[C@H]2[C@@H]3CCC4=Cc5oncc5C[C@]4(C)[C@H]3CC[C@@]21C` [DANAZOL] yielded a Hit score of 0.2899.

On to `C[C@]12CC[C@H]3[C@@H](CC[C@@]45O[C@@H]4C(O)=C(C#N)C[C@]35C)[C@@H]1CC[C@@H]2O` [TRILOSTANE], for which the Hit score is reported as 0.3178.

For the compound `COc1ccccc1OC(=O)c1ccccc1OC(C)=O` [GUACETISAL], the Hit score was 0.1414.

As for `N=C(N)c1ccc(/C=C/c2ccc(C(=N)N)cc2O)cc1` [HYDROXYSTILBAMIDINE], the Hit score came out at 0.4886.

Compound `Cc1ccc(C(=O)Nc2ccc(CN3CCN(C)CC3)c(C(F)(F)F)c2)cc1C#Cc1cnc2cccnn12` [PONATINIB] gave a Hit score of 0.5086.

As to `C[C@@H]1C[C@H]2[C@@H]3CCC4=CC(=O)C=C[C@]4(C)[C@@]3(F)[C@@H](O)C[C@]2(C)[C@@]1(O)C(=O)COP(=O)([O-])[O-].[Na+].[Na+]` [DEXAMETHASONE SODIUM PHOSPHATE], the Hit score came out at 0.2627.

`Cc1ccc(/C=C2\CNC/C(=C\c3ccc(C)cc3)C2=O)cc1.Cl` displayed a Hit score of 0.05741.

The compound `COc1ccc(CCNCC(O)COc2cccc(C)c2)cc1OC` (stereo not drawn) [BEVANTOLOL] returned a Hit score of 0.3675.

Regarding `C=C1[C@H](CO)[C@@H](O)C[C@@H]1n1cnc2c(=O)[nH]c(N)nc21.O`, the Hit score is recorded as 0.1346.

In turn, `COc1ccc(CN2CCN(C(c3ccc(F)cc3)c3ccc(F)cc3)CC2)c(OC)c1OC` [LOMERIZINE] came in with a Hit score of -0.04979.

`CC(COc1ccccc1Cc1ccccc1)N1CCCCC1` (stereo not drawn) [BENPROPERINE] registered a Hit score of 0.02777.

Compound `Cc1ccc(NC(=O)C2(c3ccc4c(c3)OC(F)(F)O4)CC2)nc1-c1cccc(C(=O)O)c1` [LUMACAFTOR] had a Hit score of 0.04797.

With `C[C@H](CCC(=O)O)[C@H]1CC[C@H]2[C@@H]3[C@@H](O)C[C@@H]4C[C@H](O)CC[C@]4(C)[C@H]3CC[C@]12C` [URSODIOL], the Hit score is 0.2784.

`OCC(O)COc1cccc2ccccc12` (stereo not drawn) registered a Hit score of 0.1908.

As for `CCCN[C@@H]1CCc2nc(N)sc2C1` [DEXPRAMIPEXOLE], the Hit score was found to be 0.07275.

`COc1cc([C@@H]2c3cc4c(cc3[C@@H](O[C@@H]3O[C@@H]5CO[C@@H](C)O[C@H]5[C@H](O)[C@H]3O)[C@H]3COC(=O)[C@H]23)OCO4)cc(OC)c1OP(=O)(O)O` [ETOPOSIDE PHOSPHATE] showed a Hit score of 0.05858.

On to `CC[C@@H](CO)NC(=O)[C@@H]1C=C2c3cccc4[nH]cc(c34)C[C@H]2N(C)C1` [METHYLERGONOVINE], for which the Hit score stood at 0.219.

In turn, `CC(CCC(=O)O)[C@H]1CCC2C3C[C@H](O)[C@@H]4C[C@H](O)CC[C@]4(C)C3CC[C@@]21C` (stereo partly drawn) gave a Hit score of 0.1858.

Compound `CCCC(CCC)C(=O)O.CCCC(CCC)C(=O)[O-].[Na+]` [DIVALPROEX SODIUM] had a Hit score of 0.2277.

As to `CCC(=O)NC[C@@H]1C[C@H]1c1cccc2c1CCO2` [TASIMELTEON], the Hit score is 0.1536.

In turn, `O=C1NC(c2ccccc2)(c2ccccc2)C(=O)N1COP(=O)(O)O` [FOSPHENYTOIN] had a Hit score of -0.01075.

The compound `CC(=O)[C@@]1(O)CC[C@H]2[C@@H]3C[C@H](C)C4=CC(=O)CC[C@]4(C)[C@H]3CC[C@@]21C` registered a Hit score of 0.2069.

In the case of `O=C(O)c1ccc(NC(=O)[C@H](Cc2ccc(O)cc2)NC(=O)c2ccccc2)cc1` [BENTIROMIDE], the Hit score was 0.2686.

Take `OC[C@H]1O[C@@](CO)(O[C@H]2O[C@H](CO)[C@@H](O)[C@H](O)[C@H]2O)[C@@H](O)[C@@H]1O` [SUCROSE]: the Hit score is reported as 0.09545.

Compound `C=CCc1ccccc1OCC(O)CNC(C)C` (stereo not drawn) [ALPRENOLOL] displayed a Hit score of 0.3773.

Compound `Cc1ccc2c(c1)[C@]13CCCC[C@@H]1[C@H](C2)N(C)CC3` [DIMEMORFAN] gave a Hit score of 0.08461.

`Cc1cc(-c2ccc(/N=N/c3ccc4c(S(=O)(=O)[O-])cc(S(=O)(=O)[O-])c(N)c4c3O)c(C)c2)ccc1/N=N/c1ccc2c(S(=O)(=O)[O-])cc(S(=O)(=O)[O-])c(N)c2c1O.[Na+].[Na+].[Na+].[Na+]` [EVANS BLUE] displayed a Hit score of 0.2486.
